Assay outcomes as filed in PubChem.
Pf growth 48h: inhibits P. falciparum growth in the first generation, 48 h; P. falciparum luciferase growth in erythrocytes, 48 h; 5.9% of 310,000 active; Potency, µM (highest dose often 28.7 µM), for the others: at the top dose activity change, negative = inhibition, most hits filed as inhibitors; AID 504832; further: potency means the concentration at half of the fitted maximal effect; on the % scale 0 is the no-effect control and ±100 the full control effect
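Compounds are pin-transferred into medium, infected erythrocytes (2% hematocrit, 0.1% parasitemia final) are added, and plates sit one parasite generation at 37 C in 5% CO2. Detection reagent is then added and luminescence measured.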
AMA1 RON2 block: inhibitors of Plasmodium falciparum AMA1-RON2 interaction. Potency, µM (top dose mostly 58.2 µM), for inactives: top-dose activity change, negative = inhibition, most hits filed as inhibitors. 0.2% of 360,000 active. AlphaScreen AMA1-biotinylated RON2 peptide binding;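 further: potency means the concentration at half of the fitted maximal effect; 0% = vehicle wells and -100% = peptide control; nearly all actives have a fitted effect of over 45% in size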
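AMA1 (3D7) with his tag at 25 nM final met compounds first, then biotinylated RON2 peptide at 25 nM; detection used donor plus acceptor beads, 10 µg/mL apiece, read by AlphaScreen after 30 min at room temperature.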
Cycloheximide cs: counter-screen hit for Shiga toxin inhibitors, cycloheximide; 12% of 300,000 active; max response, %; cell reporter, cycloheximide protein synthesis inhibition counterscreen; AID 2314; in the data active means max response mostly above about 13%, no sharp cut-off; inactive means mostly below about 14%; further: read at 38.3 µM for the half of the compounds with a filed dose; 0% is about no effect
Pf growth 96h: P. falciparum growth inhibition at 96 hours; P. falciparum luciferase reporter growth, 96 h; Potency, µM (top dose mostly 28.7 µM), without a hit: top-dose activity change, negative = inhibition, most hits filed as inhibitors; 6.9% of 320,000 active; AID 504834; further: potency means the concentration at half of the fitted maximal effect; on the % scale 0 is the no-effect control and ±100 the full control effect
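Compounds incubated with erythrocytes infected by luciferase-expressing P. falciparum (2% hematocrit, 0.05% parasitemia final) for 96 hours, 37 C in 5% CO2. Growth inhibition scored as decreased luciferase luminescence.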
HCV inhibitor: blocks hepatitis C virus. Huh7.5.1 HCVcc-Cre infection, luciferase reporter, 44 h. Potency, µM (highest dose often 41.8 µM), inactives show at the highest dose activity change, negative = inhibition, most hits filed as inhibitors. 3.4% of 340,000 active. AID 651820; further: potency means the concentration at half of the fitted maximal effect; on the % scale 0 is the no-effect control and ±100 the full control effect
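Reporter virus HCVcc-Cre (~0.5 moi) infects cells exposed to compound; seeding density 1,000 cells/well with 4 h settling beforehand. Luminescence, 15 sec read, taken 44 h post-infection following a 15 min RT substrate incubation.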
Shiga toxin inh: Shiga toxin inhibition. AID 2315. Vero cells, Shiga toxin protein synthesis inhibition reporter. inhibition, % at 38.7 µM. 9.2% of 290,000 active; in the data active means inhibition mostly above about 28%, no sharp cut-off; inactive means mostly below about 43%; further: 0% is about no effect
Active calls of the source: *; ? = inconclusive; . = no result shown; [ ] = another dose, or the depositor's remark. Most compounds without a hit are left out; they make up all but 21% or so of the library. Unless noted, the call rests on the fitted dose curve; in most records, active means well fitted curve in the direction sought with a large enough effect; inconclusive means small, poorly fitted or top-dose-only effect, or another doubt; inactive means no such curve, though single readings can be large; an effect the other way counts as inactive or inconclusive.

SMILES	Pf growth 48h	AMA1 RON2 block	Cycloheximide cs	Pf growth 96h	HCV inhibitor	Shiga toxin inh
CCCOC(=O)c1ccc2c(c1)C(=O)N(c1ccccc1)C2=O	.	-2.5%	-2.0	11.7µM*	-3.2%	-12.7
COc1ccc(/C=C/c2nnc(NC(=O)CSc3ccc(C)cc3)s2)cc1	17.1%	2.8%	15.1*	?	6.2%	94.0*
COCCNC(=O)/C(C#N)=C/c1ccc(OC(=O)c2cccs2)c(OC)c1	13.7%	-17.6%	8.8	-6.6%	5.9%	4.2
OCC#CCSc1nnc(-c2ccccc2Br)o1	59.8%	13.3%	26.8*	?	-22.7%	37.8
Cc1ccccc1-n1ncc2c([N+](=O)[O-])cc([N+](=O)[O-])cc21	9.28µM*	?	-5.2	?	7.94µM*	2.0
O=C(CCC1CCCCC1)NCCS(=O)(=O)N1CCN(c2ccccc2)CC1	1.0%	-19.8%	.	16.1%	1.1%[8.37 µM]	.
Cc1ccc(/C(O)=C2/C(=O)C(=O)N(CCN3CCOCC3)C2c2cccnc2)cc1 (stereo not drawn)	4.7%	0.0%	-2.2	?	5.4%	11.6
Cc1cccc(Cc2nnc(CCC(=O)N(C)Cc3ccncc3C)o2)c1	8.5%	3.2%	7.8	11.4%	4.0%	38.9
CCOC(=O)n1c2ccccc2c(=O)n1CCO	.	-0.8%	.	.	.	.
O=C(c1ccco1)N(Cc1cccc([N+](=O)[O-])c1)c1ccc(Br)cc1	-17.7%	-25.5%	-3.7	?	5.7%	-12.6
CCCCC(=O)Nc1ccc(NC(=O)c2ccc([N+](=O)[O-])cc2)cc1OC	27.4%	-4.3%	1.5	?	?	-3.6
Cc1ccc(N(C(=O)Nc2ccccc2)C2=NCCC2)cc1	-22.4%	0.0%	17.5*	-17.3%	17.4%	19.1
CSc1ccc(/C=C(\C#N)C(=O)Nc2cccc(C)c2)cc1	1.8%	1.4%	21.7*	?	-6.9%	36.2
CCOC(=O)C1CCN(S(=O)(=O)c2cc(Br)cc3c2N(C(C)=O)C(C)C3)CC1 (stereo not drawn)	8.28µM*	5.6%	-0.5	?	-1.2%	-9.1
O=C(NCc1ccccc1F)C1CCCN(S(=O)(=O)N2CCOCC2)C1 (stereo not drawn)	32.3%	-3.9%	6.7	-19.4%	14.7%	6.6
CCOc1ccc(C(C)NC(=S)NC2CCCCC2)cc1OCC (stereo not drawn)	0.0828µM*	-0.1%	-4.1	?	?	1.2
O=C(NCc1ccco1)C1CCN(c2nc3ccccc3n2Cc2ccc(F)cc2)CC1	.	-1.9%	-7.8	10.4µM*	-11.0%	-5.1
CCOc1ccc2[nH]c(=O)c(CN(CCN3CCCC3)C(=S)Nc3ccccc3OCC)cc2c1	6.57µM*	-2.7%	1.0	?	?	-7.1
COc1ccc(C)cc1-n1c(N)c(C#N)c(C#N)c1-c1ccc(OC)c(OC)c1OC	11.7µM*	-5.5%	0.6	50.0%	-29.4%	2.4
COc1cc2c(C(=O)N3CCN(c4ccccc4F)CC3)cn(C)c(=O)c2cc1OC	?	-11.5%	-5.1	?	-4.1%	-5.4
Cc1cccc(C(=O)NC2CCN(S(=O)(=O)c3ccccc3F)CC2)c1	?	-2.4%	-1.2	-11.2%	-5.6%	15.9
COc1ccc(C2CC(c3cccs3)=NN2C(=S)Nc2ccccc2)cc1OC (stereo not drawn)	6.57µM*	-19.4%	-0.7	9.28µM*	9.0%	11.4
COc1ccc(NC(=O)CCN2C(=O)c3ccccc3S2(=O)=O)c(OC)c1	2.7%	6.5%	4.2	21.7%	-9.3%	20.0
CCOC(=O)CNC(=O)c1cc(-c2ccc3c(c2)OCCO3)oc1C	2.0%	0.1%	44.3*	-86.2%	?	63.5*
CC(=O)c1c(C)[nH]c(C(=O)CN2C(=O)NC(C)(CCC(C)C)C2=O)c1C (stereo not drawn)	-25.6%	-3.7%	-0.6	?	?	-11.2
SMILES	Pf growth 48h	AMA1 RON2 block	Cycloheximide cs	Pf growth 96h	HCV inhibitor	Shiga toxin inh
COc1ccc(C(=O)OCc2c(C)noc2C)cc1	-7.5%	-1.4%	-2.9	-3.3%	1.8%	-7.8
COc1cc(/C=N/NC(=O)CCn2c3ccccc3c3ccccc32)ccc1O	-4.7%	-6.7%	-2.3	1.3%	7.94µM*	14.6
C[C@H](NC(=O)N1CCn2c1nc1ccccc12)C(=O)NCc1ccccc1	-11.3%	95.0%	-2.2	-6.6%	5.9%	-0.4
CC(C)n1c(SCC(=O)NC2CC2)nnc1-c1ccco1	14.3%	-8.1%	-2.0	-24.2%	-4.5%	-10.2
CCCCOc1ccc(C(=O)NCC(=O)NC2CCC(C)CC2)cc1 (stereo not drawn)	14.1%	0.0%	.	29.9%	?	.
COc1cc(OC)cc(C(=O)NCCSC2CCCCC2)c1	0.0%	-6.8%	1.5	50.4%	3.16µM*	25.1
CCC(=O)Nc1ccc2c(c1)ncn2-c1ccc(C)cc1	138.6%	0.3%	36.4*	?	-19.9%	96.3*
Cn1nc(C(C)(C)C)c(NC(=O)c2cccs2)c1C(C)(C)C	1.9%	-7.8%	-1.1	-5.4%	11.0%	20.7
OC(COc1ccc2ccccc2c1Cl)CN1CCOCC1 (stereo not drawn)	132.7%	22.6%	36.6*	14.9%	-16.1%	104.8*
NS(=O)(=O)c1ccc(NC(=S)NNC(=O)CCC(=O)Nc2ccccc2Cl)cc1	11.0%	119.8%	-2.1	18.4%	15.9%	-10.5
Nn1cnc2scc(-c3ccc(Cl)cc3)c2c1=O	3.9%	-7.7%	-3.2	5.22µM*	4.0%	-5.6
CCNc1nc(SCCOc2ccc(C)cc2)nc(N(C)C)n1	0.7%	?	-2.8	-1.3%	11.2µM*	-13.9
OC[C@@H]1CN(Cc2ccco2)C[C@H](n2cnc3c(NCc4ccc(F)cc4)ncnc32)O1	.	-4.4%	.	.	.	.
Cc1ccsc1C1Nc2ccc3ncccc3c2C2=C1C(=O)CCC2 (stereo not drawn)	10.4µM*	10.5%	-1.4	4.65µM*	-11.9%	14.8
COc1ccc2[nH]c(=O)c(CN(CCN3CCCC3)C(=O)Nc3ccccc3Cl)cc2c1	?	-0.9%	-3.1	21.6%	-24.1%	-12.5
COc1ccc(NC(=O)C(C)N2C(=O)C3CC=C(Cl)CC3C2=O)cc1 (stereo not drawn)	7.2%	-5.9%	2.1	0.1%	.	-2.4
COc1ccc(C(C)C)cc1S(=O)(=O)N1CCC(C(=O)N2CCN(C)CC2)CC1	26.9%	-8.8%	-3.3	-16.5%	-11.7%	-7.6
O=C(NCc1ccc(F)cc1)c1cc(C2CCCCN2S(=O)(=O)c2ccc(F)cc2F)on1 (stereo not drawn)	.	-7.5%	.	.	.	.
